Source: PubChem
KB-V1 cytotox: qHTS assay for MDR1-selective chemotherapeutics: Primary screen using the drug-selected MDR subline cells KB-V1. Potency, µM (titrated, usually from 46.1 µM), usual class: cytotoxic. KB-V1 MDR cells viability, CellTiter-Glo, 72 h. 400,000 tested, 3.4% active. AID 1347076, 2019; also: nearly all actives have a fitted effect of over 60% in size
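Cytotoxicity via CellTiter-Glo luminescence after 72 h compound exposure at 37 degrees C. Cells: drug-selected KB-V1 line, DMEM phenol-red free plus 10% FBS. Compounds tested at multiple concentrations; normalized data fitted to concentration-effect curves.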
KB-3-1 tox: qHTS assay for MDR1-selective chemotherapeutics: Primary screen using the parental adenocarcinoma cell KB-3-1; Potency, µM (highest dose often 46.1 µM), hits mostly cytotoxic; AID 1347075, 2019; KB-3-1 viability, CellTiter-Glo ATP luminescence, 72 h; 400,000 tested, 1.4% active; also: nearly all actives have a fitted effect of over 60% in size
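Screening of KB-3-1 cells (DMEM, 10% FBS, phenol-red free) ran from lowest to highest compound concentration; after 72 h at 37 °C viability was read luminescently and curves fitted.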
SW480 rereplic: A quantitative high throughput screen for small molecules that induce DNA re-replication in SW480 colon adenocarcinoma cells; 340,000 tested, 1.8% active; Potency, µM (titrated, usually from 46.1 µM), hits mostly activators; SW480 DNA re-replication, Hoechst DNA content imaging, 48 h; also: nearly all actives have a fitted effect of over 55% in size
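DNA re-replication was detected as more nuclei of elevated Hoechst intensity after 48 hr exposure to compound (23 nL pinned per well of 250 cells).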
TSG101-PTAP inh: qHTS Assay for Iinhibitors of HIV-1 Budding by Blocking the Interaction of PTAP/TSG101 | Tumor susceptibility gene 101 protein (Homo sapiens), Q99816 | Fluorescence polarization, FITC-PTAP peptide / Tsg101 binding | Potency, µM (doses to about 115 µM), most hits filed as inhibitors | 340,000 tested, under 10 active | AID 493005, 2010; active = well fitted inhibition curve with a large enough effect in the main read-out, with a control signal flat, not every such curve was filed as active; inconclusive = small, poorly fitted or top-dose-only effect, or effect the other way, or a change in a side signal; inactive = no such curve, though single readings can be large or run the other way
Target sequence (Q99816 whole entry, looked up): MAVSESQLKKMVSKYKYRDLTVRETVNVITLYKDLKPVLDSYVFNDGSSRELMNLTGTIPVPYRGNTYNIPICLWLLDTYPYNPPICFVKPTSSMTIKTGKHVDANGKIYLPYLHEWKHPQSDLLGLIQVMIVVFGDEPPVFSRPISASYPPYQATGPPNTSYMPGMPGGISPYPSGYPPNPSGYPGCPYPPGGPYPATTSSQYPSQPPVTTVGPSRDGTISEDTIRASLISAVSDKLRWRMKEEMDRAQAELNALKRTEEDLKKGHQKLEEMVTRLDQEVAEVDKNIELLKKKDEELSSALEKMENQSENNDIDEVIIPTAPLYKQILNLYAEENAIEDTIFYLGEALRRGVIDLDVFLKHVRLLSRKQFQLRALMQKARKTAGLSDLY
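Steps: Tsg101 binding domain dispensed (10 uM final), compounds pinned in DMSO, FITC-labeled PTAP-motif peptide added (50 nM final); after 20 min binding at room temperature, polarization measured.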
MCF10A rerep: A quantitative high throughput screen for small molecules that induce DNA re-replication in MCF 10a normal breast cells. 350,000 tested, 2.9% active. Potency, µM (highest dose often 46.1 µM), hits mostly activators. MCF 10A DNA re-replication, Hoechst nuclear intensity, 48 h; also: nearly all actives have a fitted effect of over 50% in size
RGS4 inh: Inhibitors of Regulator of G Protein Signaling (RGS) 4: qHTS; Potency, µM (doses to about 114 µM), hits mostly inhibitors; Regulator of G-protein signaling 4 (Homo sapiens), P49798; 390,000 tested, 0.039% active; Transcreener GDP fluorescence polarization, RGS4-accelerated GTP hydrolysis; also: nearly all actives have a fitted effect of over 75% in size
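MLSMR compounds (23 nl, pin-transferred) preincubated 10 min at room temperature with a 500nM (2x) first reagent, then RGS4 at 900nM (2x) plus Transcreener GDP mix added; fluorescence polarization (620/688 nm) read before and after 90 min at 30 °C.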
Numbers stand for hits; n = inactive; u = inconclusive; x = no result shown; [ ] = dose if it differs, or a comment. Shown are actives, neighbours in structure and some others; about 6.6% of the full set was active somewhere. Unless noted, calls follow the shape of the dose curve; as a rule, active = well fitted curve in the direction sought with a large enough effect; inconclusive = small, poorly fitted or top-dose-only effect, or another doubt; inactive = no such curve, though single readings can be large; an effect the other way counts as inactive or inconclusive.

SMILES	KB-V1 cytotox	KB-3-1 tox	SW480 rereplic	TSG101-PTAP inh	MCF10A rerep	RGS4 inh
CCOc1ccc(NC(=O)CN2CCN(C3c4ccccc4-c4ccccc43)CC2)cc1	18µM	n	n	n	u	n
Cc1cccc(C(=O)N2CCC(c3nc(-c4ccc(S(=O)(=O)N5CCOCC5)cc4)no3)CC2)c1	n	n	n	n	n	n
Cc1ccccc1Nc1c(-c2cccnc2)nc2ccc(Cl)cn12	n	n	x	x	x	n
C=CCOc1cccc(C(=O)/C=C2/C(=O)Nc3ccccc32)c1	n	u	u	n	5.8µM	u
CCCCn1c(NC(=O)c2ccccc2)c(C#N)c2nc3ccccc3nc21	5.2µM	u	n	n	n	n
C#CCOc1ccc(C2C3=C(CC(C)(C)CC3=O)N(CC(=O)O)C3=C2C(=O)CC(C)(C)C3)cc1OC	n	n	n	n	n	n
NC1=NC2(CCCCC2)N=C(Nc2ccc(Br)cc2)N1	n	23µM	n	n	n	n
CCOC(=O)c1c(C)nc2sc3c(=O)n(-c4ccc(C(C)=O)cc4)nnc3c2c1-c1ccc(OC)cc1	u	n	n	n	n	n
CO/S(=N\S(=O)(=O)c1ccc(Cl)cc1)c1ccc([N+](=O)[O-])cc1 (stereo not given)	x	x	x	x	x	11.9µM
CC(=O)N1c2ccc(S(=O)(=O)NCC3CCC(C(=O)Nc4cc(C)ccn4)CC3)cc2CC1C (stereo not given)	n	23.1µM	u	n	n	n[11.4 µM]
COc1ccc(N(CC(=O)Nc2ccc(C)c(C)c2)S(=O)(=O)c2ccc(C)cc2)cc1OC	n	n	x	x	x	n
CCOc1ccc(C(=O)c2oc3ccccc3c2NC(=O)Cc2coc3ccc(CC)cc23)cc1	n	n	x	x	x	n
CCOC(=O)Cc1csc(NC(=O)c2csc(C)c2)n1	16.4µM	n	n	n	n	n
CN(C)c1cc[n+](CC(=O)c2ccc(OC(F)F)cc2)cc1	n	18µM	n	n	n	n
Oc1ccc(-c2nc(-c3ccc(O)c(O)c3)cs2)cc1	2.06µM	0.517µM	1.46µM	n	u	n
Cc1nc(CC(=O)Nc2ccc(C(N)=O)cc2)cs1	x	x	x	x	x	n
CCOc1cc(CNCCO)cc(Br)c1OCc1ccccc1Cl	23.1µM	u	n[9.22 µM]	n	u	n
OCCCNc1nc(-c2ccc(Cl)cc2)nnc1-c1ccc(Br)cc1	n	23µM	n	n	n	n
Cc1nc2cc(NS(=O)(=O)c3c(C)c(C)cc(C)c3C)ccc2s1	11µM	13µM	n[9.22 µM]	n	n	n
c1ccc(-c2cc(-c3ccccc3)n3ncnc3n2)cc1	n	n	n	n	n	n
COCCNc1oc(-c2cccs2)nc1S(=O)(=O)c1ccc(C)cc1	u	n	n	n	n	n
COc1c(Cl)cc(Cl)cc1C(=O)Nc1ccc(CN2CCOCC2)cc1	n	n	n	n	u	n
CCOC(=O)c1c(NC(=O)c2ccoc2C)sc2c1CCC2	21µM	n	n	n	u	n
Cc1cc(N2CCCCCC2)nc(-c2ccccc2O)n1	n	u	u	n	u	n
CCCc1cc(=O)[nH]c(SCC(=O)c2cc(C)n(CCOC)c2C)n1	n	n	n	n	n	n
O=C(c1ccc(COc2ccccc2Br)o1)N1N=C(C(F)F)CC1(O)C(F)F (stereo not given)	23.1µM	n	n	n	u	n
CC(C)Oc1ccc(CNC(=O)c2ccc3nc(C(C)C)oc3c2)cc1	x	x	x	x	x	n
CC(C)CN1CCN(CC#Cc2ccccc2)CC1CCO (stereo not given)	n	n	n	n	0.651µM	n
